An excerpt weighted towards active compounds, which were near 7.5% of everything screened.
Gal4-VP16 FLuc: VP16 counterscreen qHTS for inhibitors of ROR gamma transcriptional activity; Drosophila S2 Gal4-VP16 UAS-luciferase, luminescence, 20 h; Potency, µM (titrated, usually from 53.6 µM), for the others: at the top dose activity, negative = inhibition, usual class: inhibitors; 310,000 tested, 3.5% active; AID 2546, 2010;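 further: Gal4-VP16 expression switched on by copper sulfate through the metallothionein promoter; potency means the concentration at half of the fitted maximal effect; nearly all actives have a fitted effect of over 50% in size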
ELG1 DNA repair: qHTS screen for small molecules that inhibit ELG1-dependent DNA repair in human embryonic kidney (HEK293T) cells expressing luciferase-tagged ELG1; HEK293T ELG1-luciferase reporter, luminescence, 16 h; DNA damage induced by 5-fluorouridine; Potency, µM (highest dose often 46.1 µM), for the others: at the highest dose activity change, negative = inhibition, hits mostly inhibitors; 330,000 tested, 2.3% active; AID 504467, 2011; further: potency means the concentration at half of the fitted maximal effect; nearly all actives have a fitted effect of over 55% in size
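Quantitative HTS, concentration-response format. 2,000 cells/well co-treated with 5-fluorouridine and compound, 16 hr in 5% CO2 at 37 °C; ONE-Glo luminescence read after 30 min.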
RORg inh: qHTS for inhibitors of ROR gamma transcriptional activity | Nuclear receptor ROR-gamma (Mus musculus), P51450 | Drosophila S2 Gal4-RORgamma UAS-luciferase reporter, 20 h | Potency, µM (highest dose often 53.6 µM), without a hit: at the highest dose activity change, negative = inhibition, hits mostly inhibitors | 310,000 tested, 5.4% active | AID 2551, 2010; further: potency means the concentration at half of the fitted maximal effect; nearly all actives have a fitted effect of over 60% in size
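ROR gamma transcriptional activity was tracked as Gal4-UAS luciferase output in stably transfected Drosophila Schneider cells, with compound added 1 hr before 700 uM copper sulfate induction and a 20 hr ambient-temperature incubation.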
B2AR arrestin: qHTS assay of beta-arrestin-biased ligands of beta2-adrenergic receptor | Beta-2 adrenergic receptor (Homo sapiens), P07550 | beta-arrestin recruitment to beta2AR, cell-based reporter | Potency, µM (series often up to 46.1 µM), for the others: top-dose activation, usual class: activators | 330,000 tested, 0.02% active | AID 492947, 2010;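 further: potency means the concentration at half of the fitted maximal effect; 0% = DMSO controls and full agonism = EC100 isoproterenol or metaproterenol; nearly all actives have a fitted effect of over 65% in size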
Target sequence (P07550 whole entry, looked up): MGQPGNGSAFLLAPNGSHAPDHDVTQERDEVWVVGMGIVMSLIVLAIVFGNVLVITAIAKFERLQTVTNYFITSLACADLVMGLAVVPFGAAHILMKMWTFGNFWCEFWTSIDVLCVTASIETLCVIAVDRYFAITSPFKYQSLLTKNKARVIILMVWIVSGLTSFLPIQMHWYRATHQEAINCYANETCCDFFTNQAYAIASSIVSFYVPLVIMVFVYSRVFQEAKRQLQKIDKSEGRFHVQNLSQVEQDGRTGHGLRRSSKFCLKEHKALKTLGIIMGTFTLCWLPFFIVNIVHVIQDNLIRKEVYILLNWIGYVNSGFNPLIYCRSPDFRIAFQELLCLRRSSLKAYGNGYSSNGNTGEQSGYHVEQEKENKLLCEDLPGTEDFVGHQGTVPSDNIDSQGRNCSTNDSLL
TSHR antag: Antagonists of the Thyroid Stimulating Hormone Receptor: HTS campaign. Thyrotropin receptor (Homo sapiens), P16473. TSHR-expressing cells, TSH-stimulated cAMP HTRF, 2 h; stronger effect = lower value. activity change, negative = inhibition, % at 11.5 µM. 330,000 tested, 0.2% active. AID 504810, 2011;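 active means activity change below a set negative limit, meaning inhibition stronger than a set level, cut at about -70% in these data; inconclusive means activity change between two set negative limits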
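Inhibition of cAMP made by TSHR-expressing cells under TSH stimulation (4nM final, EC80; 2 h, 37 deg C) is quantified with a one-step lysis HTRF kit, anti-cAMP cryptate versus cAMP-d2.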
* = called active by the depositor; [ ] = remark or other dose. Unless noted, the call rests on the fitted dose curve; in most records, active means well fitted curve in the direction sought with a large enough effect; inconclusive means small, poorly fitted or top-dose-only effect, or another doubt; inactive means no such curve, though single readings can be large; an effect the other way counts as inactive or inconclusive. Unless noted, on the % scale 0 is the no-effect control and ±100 the full control effect.

Screening O=C(Nc1ccc(S(=O)(=O)N2CCCCC2)cc1)c1ccccc1F returned Gal4-VP16 FLuc -4.6%, ELG1 DNA repair 0.5%, RORg inh inconclusive, B2AR arrestin -0.4% and TSHR antag -7.6.
For CN(C)S(=O)(=O)N1CCC(c2ccc(F)cc2)C(COc2ccc3c(c2)OCO3)C1 (stereo not given) the results were Gal4-VP16 FLuc 2.3%, ELG1 DNA repair 16.4µM*, RORg inh 3.6%, B2AR arrestin -0.5% and TSHR antag -6.7.
Screening COc1ccc(C(=O)N2CCC[C@@]3(CCN(C)C3)C2)cc1 returned Gal4-VP16 FLuc -3.8% and RORg inh -17.0%.
O=C(OC(C(=O)c1c[nH]c2ccccc12)c1ccccc1)c1cnccn1 (stereo not given) was read as Gal4-VP16 FLuc -11.3%, ELG1 DNA repair -0.8%, RORg inh 0.4%, B2AR arrestin -0.3% and TSHR antag -8.7.
Screening CCOC(=O)c1c(NC(=S)Nc2ccc(C)cc2)sc2c1CCC2 returned Gal4-VP16 FLuc inconclusive, ELG1 DNA repair 16.2%, RORg inh 6.31µM*, B2AR arrestin -0.1% and TSHR antag 0.9.
Screening O=C(c1cnccn1)N1CCC2(CC1)CN(c1ccccn1)C2 returned Gal4-VP16 FLuc 8.8% and RORg inh -22.5%.
`C/C(=C\C(=O)c1ccc(Br)cc1)NNC(=O)c1ccc(O)cc1` gave Gal4-VP16 FLuc 4.47µM*, ELG1 DNA repair inconclusive, RORg inh 5.01µM*, B2AR arrestin -0.2% and TSHR antag 11.6.
CNC(=S)NNC(=O)COc1cccc(C)c1C was read as Gal4-VP16 FLuc 7.08µM*, ELG1 DNA repair 24.3%, RORg inh 1.41µM*, B2AR arrestin -1.2% and TSHR antag -3.1.
Screening Cc1cnc(C(=O)Nc2nnc(C)s2)cn1 returned Gal4-VP16 FLuc 11.0%, ELG1 DNA repair inconclusive, RORg inh inconclusive, B2AR arrestin 0.0% and TSHR antag 0.9.
Screening CCC(C)n1c(=S)[nH]c2ccccc2c1=O (stereo not given) returned Gal4-VP16 FLuc 4.47µM*, ELG1 DNA repair 9.1%, RORg inh 0.891µM*, B2AR arrestin -0.3% and TSHR antag 4.4.
For O=C(Nc1ccc(S(=O)(=O)N2CCc3ccccc32)cc1)c1ccco1 the results were Gal4-VP16 FLuc -8.8%, ELG1 DNA repair 20.6µM*, RORg inh inconclusive, B2AR arrestin 0.0% and TSHR antag 0.5.
`COc1cc2oc(=O)ccc2cc1[C@H](O)[C@@H](O)C(C)(C)O` gave ELG1 DNA repair 23.0%, B2AR arrestin 4.6% and TSHR antag -5.5.
For Cc1ccc(CSc2nnc(SCC(=O)N/N=C/C=C/c3ccco3)s2)cc1 the results were Gal4-VP16 FLuc 11.2µM*, ELG1 DNA repair inconclusive, RORg inh 7.08µM*, B2AR arrestin 0.4% and TSHR antag -29.7.
Cc1ccc(OCCCn2c(=O)sc3ccccc32)cc1 was read as Gal4-VP16 FLuc -14.3%, ELG1 DNA repair inconclusive, RORg inh inconclusive, B2AR arrestin -0.3% and TSHR antag -6.4.
O=C(Nc1ccc(S(=O)(=O)N2CCOCC2)cc1)c1ccc(CN2CCc3ccccc3C2)cc1 was read as Gal4-VP16 FLuc 2.24µM*, ELG1 DNA repair -27.9%, RORg inh 8.91µM*, B2AR arrestin 0.1% and TSHR antag -19.6.
Screening O=S(=O)(c1ccccc1)N1CCC[C@@]2(CCN(c3cccc(-c4ccccc4)c3)C2)C1 returned Gal4-VP16 FLuc -0.6% and RORg inh 5.8%.
`CC(C)[C@H](NC(=O)[C@@H]1CSSC[C@H](NC(=O)[C@H](CC(=O)O)NC(=O)[C@H](C)NC(=O)[C@@H](NC(=O)CNC(=O)[C@H](C)N)[C@@H](C)O)C(=O)N[C@@H](Cc2ccccc2)C(=O)N[C@@H](Cc2c[nH]c3ccccc23)C(=O)N[C@@H](CCCCN)C(=O)N[C@@H](Cc2ccc(O)cc2)C(=O)N1)C(=O)O` gave Gal4-VP16 FLuc -14.7% and RORg inh 14.7%.
`CCCn1c(=O)c2[nH]c(-c3ccccc3)nc2n(CCC)c1=O` gave Gal4-VP16 FLuc 6.9% and RORg inh inconclusive.
Screening COc1ccc(-c2nn(-c3ccccc3)cc2C(=O)O)cc1 returned Gal4-VP16 FLuc -27.0%, ELG1 DNA repair 1.4%, RORg inh 4.1%, B2AR arrestin 0.7% and TSHR antag 6.7.
For Cc1nc2ccccn2c1-c1csc(Nc2cccc(O)c2)n1 the results were Gal4-VP16 FLuc 7.5%, ELG1 DNA repair inconclusive, RORg inh 3.7%, B2AR arrestin 0.0% and TSHR antag 22.9.
